Reference: PubChem BioAssay AID2284368 (EPA ToxCast)
Records with an inconclusive call do not appear. Activity calls are given as the source filed them. The calls were made as follows: active = hit-call score of the fitted dose curve at least 0.9, where 1 is the maximum; inconclusive = response in the unintended direction; inactive = score below 0.9.

target: Estrogen receptor (Homo sapiens) (UniProt P03372); assay: ATG_hERa_EcoTox2: Attagene TRANS-FACTORIAL EcoTox-2 HepG2 Assay for human Estrogen Receptor (ER)
Experimental: ATG_EcoTox2 is a cell-based, multiplexed assay created by modifying the existing Attagene TRANS-FACTORIAL system to include a panel of nuclear receptors from some or all the following species: human (Homo sapiens), african clawed frog (Xenopus laevis), rainbow trout (Oncorhynchus mykiss), japanese medaka (Oryzias latipes), and zebrafish (Danio rerio). The ECOTOX2-FACTORIAL format uses HepG2, a human liver cell line, with measurements taken at 24 hours after chemical dosing in a 24-well plate. ATG_hERa_EcoTox2 is one of 29 assay components measured or calculated from the ATG_EcoTox2 assay. It is designed to make measurements of mRNA induction, a form of inducible reporter, as detected with fluorescence intensity signals by Reverse transcription polymerase chain reaction (RT-PCR) and Capillary electrophoresis technology.The assay endpoint ATG_hERa_EcoTox2 was analyzed in the positive analysis fitting direction relative to DMSO as the negative control and baseline of activity. Using a type of inducible reporter, measures of mRNA for gain-of-signal activity can be used to understand the reporter gene at the transcription factor-level as they relate to the gene ER. Furthermore, this assay endpoint can be referred to as a primary readout, because this assay has produced multiple assay endpoints where this one serves a reporter gene function. To generalize the intended target to other relatable targets, this assay endpoint is annotated to the nuclear receptor intended target family, where the subfamily is steroidal.
Human liver HepG2 cells are transiently transfected with multiple reporter transcription units (MRTUs) in 6-well plates using FuGene 6 reagent (Roche; 3 ml FuGene/1 mg DNA). The MRTU constructs are regulated by a cis-regulating element (promoter). Each RTU expresses a GAL4-UAS that regulates the transcription of a nearby target reporter gene sequence. A major difference between the CIS and TRANS system is that in CIS activities of endogenous TFs are measured, whereas the TRANS assay evaluates changes in activities of exogenous, chimeric NR-Gal4 proteins. […] At the end of 24 hour incubation, total RNA was isolated using TriZol reagent (Invitrogen). The isolated RNA is then reverse-transcribed using oligo(dT) primer and Mo-MLV reverse transcriptase (Invitrogen) with DNAse I (Ambion) treatment for 30 min. The one-tenth of the produced cDNA was amplified by PCR using Taq DNA polymerase (Invitrogen) and two reporter sequence-specific primers. […] The fragments were purified using Qiaquick PCR columns (Qiagen), analyzed on an ABI 3130xL genetic analyzer (Applied Biosystems) with peak positions identified by using a set of X-rhodamine (ROX)-labeled MapMarker1000 molecular weight standards (BioVentures). […]

Sequence of Estrogen receptor (Homo sapiens) (P03372 whole entry, looked up): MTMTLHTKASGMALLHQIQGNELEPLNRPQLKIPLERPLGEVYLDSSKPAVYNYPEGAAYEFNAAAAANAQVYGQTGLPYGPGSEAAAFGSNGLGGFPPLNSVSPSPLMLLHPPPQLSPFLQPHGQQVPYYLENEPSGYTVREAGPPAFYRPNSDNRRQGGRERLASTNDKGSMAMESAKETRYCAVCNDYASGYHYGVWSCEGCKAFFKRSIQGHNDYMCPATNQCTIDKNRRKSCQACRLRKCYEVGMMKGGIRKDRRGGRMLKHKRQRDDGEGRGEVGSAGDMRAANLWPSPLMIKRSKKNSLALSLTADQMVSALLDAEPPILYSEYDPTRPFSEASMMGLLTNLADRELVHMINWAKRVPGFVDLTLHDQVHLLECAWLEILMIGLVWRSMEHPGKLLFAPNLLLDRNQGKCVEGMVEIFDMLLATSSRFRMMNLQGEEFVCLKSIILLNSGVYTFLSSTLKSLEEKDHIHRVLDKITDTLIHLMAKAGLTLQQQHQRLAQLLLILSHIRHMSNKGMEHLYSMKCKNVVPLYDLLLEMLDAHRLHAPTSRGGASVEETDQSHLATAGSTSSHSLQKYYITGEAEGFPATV

SMILES | AC50 | outcome
O=S(=O)(O)C(F)(F)C(F)(F)C(F)(F)C(F)(F)C(F)(F)C(F)(F)F | 50 µM (active) | 
CCCCOCN(C(=O)CCl)c1c(CC)cccc1CC |  | inactive
[Cl][Sn]([c]1ccccc1)([c]1ccccc1)[c]1ccccc1 |  | inactive
O=P(Oc1ccccc1)(Oc1ccccc1)Oc1ccccc1 | 3.41 µM (active) | 
